Data on 29 molecules can be found in the supplement of paper PMC4380459.

The assay deals with tubulin (bovine brain). Kind of assay: tubulin polymerization end-point dOD, fold change relative to DMSO vehicle; higher = more polymerization (stabilization). To be noted: 50 µM; 60 min; 37 °C. The essentials:
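In 384-well plates, compound at a final 50 μM in 0.5% DMSO was assembled on ice with bovine brain tubulin (4 mg/ml in G-PEM buffer) from the Cytoskeleton HTS-Tubulin polymerization kit, then read at 340 nm every minute for 1 hour at 37°C in a Tecan reader. Each value is the end-point change in optical density as percent fold change versus DMSO vehicle, scaled per run by the means and standard deviations of DMSO and reference-control wells.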
In the case of `COc1ccc2nc(SCC(=O)NCCc3ccc(OC)c(OC)c3)c(C)cc2c1`, the “tubulin polymerization end-point dOD” value is -15%.
For the molecule `N#Cc1ccc(Cc2cnc(NC(=O)c3ccc4ncsc4c3)s2)cc1`, the “tubulin polymerization end-point dOD” value was -40.1%.
For `COc1ccc2cc(CN(Cc3ccco3)C(=O)Nc3ccccc3OC)c(=O)[nH]c2c1` the value was 43.9%; for `O=C(Nc1ncc(Cc2ccc(Cl)cc2)s1)c1cnccn1`, -97.6%.
With `Cc1ccc(C2=NN(C(=O)c3ccncc3)C(c3ccccc3F)C2)cc1` (centres undefined), the “tubulin polymerization end-point dOD” value is -4.53%.
Regarding `Cn1c(C(=O)Nc2ccc(-c3nccs3)cc2)cc(Br)c1Br`, the “tubulin polymerization end-point dOD” value came to 15.5%.
Turning to `CCc1ccc2nc(SCC(=O)Nc3cc(C)ccc3C)c(C#N)cc2c1`, the “tubulin polymerization end-point dOD” value is -12.2%.
`CCc1ccc2nc(SCC(=O)Nc3ccccc3C)c(C)cc2c1`: the “tubulin polymerization end-point dOD” value is -20.5%.
As for `Cc1cc2cc3c(cc2nc1SCC(=O)NCCc1ccccc1)OCCO3`, the “tubulin polymerization end-point dOD” value came to 130%.
Consider `COc1cn(-c2ccccc2)nc1C(=O)N1CCc2ccccc21`, for which the “tubulin polymerization end-point dOD” value was -57.4%.
With `CCCn1c(SCC(=O)Nc2ccccc2OC)nnc1-c1cccnc1`, the “tubulin polymerization end-point dOD” value is -56.1%.
For `CCc1nnc(NC(=O)CSc2cc(C)c3cc(C)cc(C)c3n2)s1` the value was 19.7%; for `CCCC(NC(=O)c1cnc(SC)nc1)c1ccc2c(c1)OCCO2` (centres undefined), 2.16%.
On to `Cc1cc2nc(/C=C/c3cccnc3)sc2cc1C`, for which the “tubulin polymerization end-point dOD” value is -34.3%.
As for `CCc1ccc2nc(SCC(=O)Nc3ccccc3N3CCOCC3)c(C#N)cc2c1`, the “tubulin polymerization end-point dOD” value was -7.7%.
As for `COc1ccccc1NC(=O)CSc1nnc(-c2cccnc2)n1-c1ccccc1C`, the “tubulin polymerization end-point dOD” value was -57.2%.
In the case of `Cc1cccc(N2CCN(C(=O)c3cc(Cl)ccc3Cl)CC2)c1`, the “tubulin polymerization end-point dOD” value is -45.7%.
Regarding `Cc1cc2cc3c(cc2nc1SCC(=O)NC1CCCC1)OCCO3`, the “tubulin polymerization end-point dOD” value came out at 10.3%.
To `Cc1cccc(Cc2cnc(NC(=O)c3ccc(Br)cc3)s2)c1` belongs -17.2%; to `O=C(Nc1ccc2c(c1)OCCO2)C(=O)Nc1ccccc1Cl`, 13.5%.
As for `COc1ccc(/C=N/NC(=O)c2cccc(F)c2)cc1I`, the “tubulin polymerization end-point dOD” value turned out to be 10.5%.
Regarding `COc1ccc2nc(/C=C/c3cccc(F)c3)sc2c1`, the “tubulin polymerization end-point dOD” value came to 6.83%.
With `Nc1c(C(=O)c2ccccc2)sc2nc3c(cc12)CCCC3`, the “tubulin polymerization end-point dOD” value came out at 59.7%.
To `Cc1cccc(/C=N/N=C2\NC(=O)C(Cc3cccc(C)c3)S2)c1` (centres undefined) belongs 9.8%; to `COc1ccccc1NC(=S)N(Cc1ccccc1)Cc1cc2ccc(C)cc2[nH]c1=O`, 272%.
Turning to `COc1ccc2nc(SCC(=O)Nc3ccccc3OC)c(C#N)cc2c1`, the “tubulin polymerization end-point dOD” value is -9.01%.
Consider `Cc1ccc2cc(C)c3nn(CCNC(=O)c4cccnc4)c(=O)n3c2c1`, for which the “tubulin polymerization end-point dOD” value was -40.4%.
With `COc1ccccc1N1CC[NH+](Cc2c(-c3ccccc3)nc3sccn23)CC1`, the “tubulin polymerization end-point dOD” value is -21.9%.
To `CCN(CC)c1ccc(NC(=O)C2CC=CCC2)cc1` (centres undefined) belongs -23.9%.
